In PubChem BioAssay (NCATS):
Records with an inconclusive call do not appear. A call without a number means that no potency is given here. Calls of active or inactive are those of the source. The call rests on the fitted dose curve; in most records, active means well fitted cell-killing curve with a large enough effect; inconclusive means small, poorly fitted or top-dose-only effect, or effect the other way; inactive means no such curve, though single readings can be large or run the other way.

experiment: Quantitative High-Throughput drug screen in 47 multiple myeloma cell lines against the NCATS MIPE library collection: KMM1_JCRB cell viability assay (AID 1918960); conditions: KMM1 myeloma viability, CellTiter-Glo ATP luminescence, 48 h; series mostly up to 45.8 µM; further: nearly all actives have a fitted effect of over 30% in size
Source text: PI: Beverly A. Mock Ph.D.
Laboratory of Cancer Biology and Genetics,
Center for Cancer Research, National Cancer Institute,
National Institute of Health, Bethesda, Maryland
Drug resistance and disease progression are common in multiple myeloma (MM) patients, underscoring the need for new therapeutic combinations. […] We hypothesized that effective combinations would reduce MYC expression and enhance p16 activity. […] These preclinical data identify potentially useful drug combinations for evaluation in drug-resistant MM and reveal potential mechanisms of combined drug sensitivity.
Described herein is the primary MIPE qHTS used to cherrypick compounds. Validated compounds were then further tested for potential synergistic activiy.
[1] Peat TJ, Gaikwad SM, Dubois W, Gyabaah-Kessie N, Zhang S, Gorjifard S, Phyo Z, Andres M, Hughitt VK, Simpson RM, Miller MA, Girvin AT, Taylor A, Williams D, D'Antonio N, Zhang Y, Rajagopalan A, Flietner E, Wilson K, Zhang X, Shinn P, Klumpp-Thomas C, McKnight C, Itkin Z, Chen L, Kazandijian D, Zhang J, Michalowski AM, Simmons JK, Keats J, Thomas CJ, Mock BA. Drug combinations identified by high-throughput screening promote cell cycle transition and upregulate Smad pathways in myeloma. Cancer Lett. 2023 Aug 1;568:216284. doi: 10.1016/j.canlet.2023.216284. Epub 2023 Jun 24. PMID: 37356470; PMCID: PMC10408729.
SEQUENCE No. (e.g., 1, 2, 3, etc.); […] (e.g., Cells, Incubation, Reagent, etc.); VALUE and DESCRIPTION.
1; Cells; 5 uL; white, solid bottom 1536-well Greiner assay plate.
2; Compounds; 23 nL; Kalypsis pin tool (Wako USA) equipped with a 1536-well pin head to transfer to the assay plates.
3; Incubation; 48 hours; 37C incubation.
4; Reagent;5uL; CellTiter Glo (Promega).
5; Detector; 425V; Luminescence; Viewlux PerkinElmer.
NOTES (numbers refer to Sequence numbers above)
1. The cell-based screening methods employed in this study were like those previously published. Briefly, the corresponding myeloma cell lines were screened in 1,536-well plates with 500 cells, 5-uL per well for inhibition of cell viability (assessed by measuring ATP levels with CellTiterGlo).
2. NCATS MIPE 4.0 library of approved and investigational drugs were added using the Kalypsis pin tool. Wells treated with DMSO only for 100% viability and media only cells for 0% viability were used as controls.
3. The assay plates were covered and incubated for 48 hours in a 37C, 5% CO2 incubator with controlled humidity.
4. After 48 hours, CellTilter-GloTM luminescent substrate mix (Promega) reagent was added to the assay plate and plates we incubated for 5 min at room temperature.
5. Signal was measured as median relative luminescence units on a ViewLux (PerkinElmer) multiplate reader.
[1] Heske CM, Davis MI, Baumgart JT, Wilson K, Gormally MV, Chen L, Zhang X, Ceribelli M, Duveau DY, Guha R, Ferrer M, Arnaldez FI, Ji J, Tran HL, Zhang Y, Mendoza A, Helman LJ, Thomas CJ. Matrix Screen Identifies Synergistic Combination of PARP Inhibitors and Nicotinamide Phosphoribosyltransferase (NAMPT) Inhibitors in Ewing Sarcoma. Clin Cancer Res. 2017 Dec 1;23(23):7301-7311. doi: 10.1158/1078-0432.CCR-17-1121. Epub 2017 Sep 12. PMID: 28899971; PMCID: PMC6636827.
Potency means the concentration at half of the fitted maximal effect.

Q: Which Potency does the source give for `Cc1cc(O)c2c(c1)C(=O)c1cccc(O)c1C2=O` here?
A: inactive

Q: For `C[C@H](NC(=O)Cc1cc(F)cc(F)c1)C(=O)N[C@H](C(=O)OC(C)(C)C)c1ccccc1`, which Potency is on record?
A: inactive

Q: Which Potency does the source give for `NC(=NCCCCCCN=C(N)N=C(N)Nc1ccc(Cl)cc1)N=C(N)Nc1ccc(Cl)cc1` here?
A: 18.7 µM (active)

Q: Which Potency does the source give for `CC(=O)NCC(=O)N1[C@H]2CC[C@H]1c1cc(Nc3ncc(C(F)(F)F)c(NC4CCC4)n3)ccc12` here?
A: 3.72 µM (active)

Q: For `CC(C)(C)[N+]([O-])=Cc1ccc(S(=O)(=O)O)cc1S(=O)(=O)O`, which Potency is on record?
A: inactive

Q: With `CCNC(=O)Nc1ccc(-c2nc3c(c(N4CCOC[C@H]4C)n2)CCN(C2COC2)C3)cc1` as the molecule, how does the Potency read?
A: 0.332 µM (active)

Q: With `C=CCNC1=C2C[C@@H](C)C[C@H](OC)[C@@H](O)[C@@H](C)C=C(C)[C@H](OC(N)=O)[C@@H](OC)C=CC=C(C)C(=O)NC(=CC1=O)C2=O` as the molecule, how does the Potency read?
A: 0.148 µM (active)

Q: With `Cc1[nH]c(C=C2C(=O)Nc3ccccc32)c(C)c1CCC(=O)O` as the molecule, how does the Potency read?
A: 13.2 µM (active)

Q: Which Potency does the source give for `NC(=O)Nc1sc(-c2ccc(F)cc2)cc1C(N)=O` here?
A: 0.209 µM (active)

Q: Which Potency does the source give for `C=CC(=O)N1CCc2ccc(-n3c(=O)ccc4cnc5ccc(-c6cnn(C)c6)cc5c43)cc21` here?
A: 0.833 µM (active)

Q: Which Potency does the source give for `N#Cc1ccc(COC[C@H]2O[C@@H](n3c(NCc4ccc(Cl)c(Cl)c4)nc4c(N)ncnc43)[C@@H](O)[C@@H]2O)cc1` here?
A: 5.26 µM (active)

Q: Which Potency does the source give for `NC(=O)c1cccc(-c2cccc(OC(=O)NC3CCCCC3)c2)c1` here?
A: inactive

Q: For `CC(=O)NC(CS)C(=O)O` (stereo not given), which Potency is on record?
A: inactive

Q: Which Potency does the source give for `CC(=O)ON=C1C(c2c(O)[nH]c3cc(Br)ccc23)=Nc2ccccc21` here?
A: 5.9 µM (active)

Q: Which Potency does the source give for `COC(=O)[C@@H]1CC2=CC(=O)CC[C@]2(C)[C@@]23O[C@@H]2C[C@@]2(C)[C@H](CC[C@@]24CCC(=O)O4)[C@@H]13` here?
A: inactive

Q: With `N#CC(=Cc1ccc(O)c(O)c1)C(=O)NCc1ccccc1` as the molecule, how does the Potency read?
A: inactive

Q: With `O=C1NC(O)CCN1[C@@H]1O[C@H](CO)[C@H](O)[C@H]1O` (stereo not given in full) as the molecule, how does the Potency read?
A: inactive

Q: Which Potency does the source give for `O=c1c(O)c(-c2ccc(O)c(O)c2)oc2cc(O)ccc12` here?
A: 5.9 µM (active)

Q: For `CCS(=O)(=O)Nc1ccc2[nH]c(O)c(C(=Nc3ccc(CN4CCCCC4)cc3)c3ccccc3)c2c1`, which Potency is on record?
A: 3.72 µM (active)

Q: For `C[C@@H]1[C@H](C)CC[C@]2(C(=O)O)CC[C@]3(C)C(=CC[C@@H]4[C@@]5(C)C[C@@H](O)[C@H](O)[C@@](C)(CO)[C@H]5CC[C@]43C)[C@@H]12`, which Potency is on record?
A: inactive

Q: With `CCCCCCCCc1ccc(CCC(N)(CO)CO)cc1` as the molecule, how does the Potency read?
A: 6.62 µM (active)

Q: With `C=C[C@@H]1CN2CCC1C[C@H]2[C@H](O)c1ccnc2ccc(OC)cc12` (stereo not given in full) as the molecule, how does the Potency read?
A: inactive

Q: For `COc1cc2c(cc1OC)[C@@H]1C(=O)c3ccc4c(c3O[C@@H]1CO2)C=CC(C)(C)O4`, which Potency is on record?
A: 0.526 µM (active)

Q: Which Potency does the source give for `CCC[C@H]1C[C@H](C(=O)N[C@@H]([C@@H]2O[C@@H](SC)[C@@H](O)[C@@H](O)[C@@H]2O)[C@H](C)Cl)N(C)C1` here?
A: inactive

Q: With `O=C(C[C@@H]1CC=CCCC(=O)O[C@H](c2ccccc2)CNC1=O)NCc1ccc(Cl)cc1` as the molecule, how does the Potency read?
A: inactive

Q: For `Cc1ccc(-n2[nH]c(C)c(N=Nc3cccc(-c4cccc(C(=O)O)c4)c3O)c2=O)cc1C`, which Potency is on record?
A: inactive

Q: For `CC(=O)[C@]1(O)Cc2c(O)c3c(c(O)c2[C@@H](O[C@H]2C[C@H](N)[C@@H](O)[C@H](C)O2)C1)C(=O)c1ccccc1C3=O`, which Potency is on record?
A: 2.35 µM (active)

Q: Which Potency does the source give for `CC(C)[C@H](CO)Nc1nc(Nc2cccc(Cl)c2)c2ncn(C(C)C)c2n1` here?
A: inactive

Q: With `COc1ccc(Nc2cc(-c3cnc(N)nc3)nc(N3CCOCC3)n2)cn1` as the molecule, how does the Potency read?
A: 0.59 µM (active)

Q: For `C[C@H]1O[C@H](O[C@H]2[C@H](O)[C@@H](O)[C@@H](O[C@H]3[C@H](O)[C@@H](O)C(O)O[C@H]3CO)O[C@H]2CO)[C@H](O)[C@@H](O)[C@H]1N[C@H]1C=C(CO)[C@@H](O)[C@H](O)[C@@H]1O` (stereo not given in full), which Potency is on record?
A: inactive

Q: For `CC(Oc1ccc(O)cc1)(P(=O)(O)O)P(=O)(O)O`, which Potency is on record?
A: inactive

Q: With `C=C(C)[C@@H]1CC[C@]2(C)CC[C@]3(C)[C@H](CC[C@@H]4[C@@]5(C)CC[C@H](O)C(C)(C)[C@H]5CC[C@]43C)[C@@H]12` as the molecule, how does the Potency read?
A: inactive

Q: Which Potency does the source give for `CN1C(C(=O)Nc2ccccn2)=C(O)c2sc(Cl)cc2S1(=O)=O` here?
A: inactive

Q: Which Potency does the source give for `CC[C@]12C=CCN3CC[C@@]4(c5cc([C@@]6(C(=O)OC)C[C@H]7C[C@@H](C(C)(F)F)CN(Cc8c6[nH]c6ccccc86)C7)c(OC)cc5N(C)[C@H]4[C@@](O)(C(=O)OC)[C@H]1OC(C)=O)[C@@H]32` here?
A: 0.0083 µM (active)

Q: For `C=CC(=O)Nc1cccc(Nc2nc(NC3CCC(N(C)C)CC3)nc3c2ncn3C(C)C)c1` (stereo not given), which Potency is on record?
A: 0.0132 µM (active)

Q: Which Potency does the source give for `OCc1ccccc1O[C@@H]1O[C@H](CO)[C@H](O)[C@H](O)[C@H]1O` here?
A: inactive

Q: Which Potency does the source give for `C=CC(=O)Nc1cc(NC(=O)c2ccc(C)c(NC(=O)c3ccno3)c2)cc(C(F)(F)F)c1` here?
A: 5.9 µM (active)

Q: For `Cn1cc(C=CC(=O)c2cccc(F)c2)cc1C=CC(=O)NO`, which Potency is on record?
A: 16.6 µM (active)

Q: For `Cc1cnc(NC(=O)Nc2cc(Br)c(C)cc2OC[C@@H]2CNCCO2)cn1`, which Potency is on record?
A: 0.743 µM (active)

Q: Which Potency does the source give for `CC1(C)[C@H](O[C@H]2O[C@H](C(=O)O)[C@@H](O)[C@H](O)[C@H]2O[C@@H]2O[C@H](C(=O)O)[C@@H](O)[C@H](O)[C@H]2O)CC[C@@]2(C)[C@H]1CC[C@]1(C)[C@H]2C(=O)C=C2[C@H]3C[C@@](C)(C(=O)O)CC[C@]3(C)CC[C@]21C` here?
A: inactive
